# PubChem BioAssay
# Values joined by “and” are separate entries in the source; they are usually repeats but may differ in a detail not shown here. Identical values can stand only once. Results filed as inconclusive are left out. Active and inactive are the calls of the source. Unless noted, how the calls were made is not given here.
# Columns and labels:
# [1] = modulation of C. elegans fzo-1 (AID 1259413);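 further: fzo-1 mutant C. elegans worms in liquid wells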; conditions: C. elegans fzo-1 modulator screen, mean read-out; stronger effect = higher value
# [2] = P. berghei load reduction in hepatocytes – cell-based, HepG2, luciferase luminescence, HepG2 viability, primary screen (AID 624349; in the data active means parasite load remaining mostly below about 12%, no sharp cut-off; inactive means mostly above about 10%;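 further: 100% = mean of DMSO negative control wells on the same plate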); conditions: P. berghei liver stage in HepG2, luciferase luminescence, concentration not given here; parasite load remaining: stronger effect = lower value; viability: measured here: HepG2 viability without parasites
# [3] = signal quenchers or enhancers, Cy5 substrate/SSB – biochemical, NIH Clinical Collection, E. coli SSB, artefact control for HCV NS3 helicase inhibitor project (AID 743268); conditions: Cy5-oligo bound E. coli SSB, fluorescence interference
# [4] = tested on: Hepatitis C virus NS3 helicase; test: blockers of NS3h binding to DNA – biochemical, fluorescence polarization, NIH Clinical Collection, primary screen (AID 743270); conditions: NS3 helicase binding to Cy5-dT15 DNA, stronger effect = higher value, concentration not given here
# [5] = molecular target: Single-stranded DNA-binding protein (Escherichia coli (strain K12)) (UniProt P0AGE0); test: SSB-ssDNA binding inhibitors – biochemical, fluorescence polarization, NIH Clinical Collection, counter-screen for HCV NS3 helicase inhibitor project (AID 743271; in the data active means inhibition above about 28%); conditions: E. coli SSB-DNA binding, stronger effect = higher value, concentration not given here
# [6] = compounds distorting NS3 helicase fluorescence signal – biochemical, NIH Clinical Collection, artefact control for HCV NS3 helicase inhibitor project (AID 743272); conditions: fluorescence interference counterscreen, HCV NS3 helicase assay; stronger effect = lower value;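 further: HCV NS3 helicase with a Cy5 labelled single stranded DNA probe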
# [7] = tested on: Neuropilin-2 / VEGF-C interaction (human); test: small molecules blocking Neuropilin-2/VEGF-C interaction – biochemical, microplate binding format, z-score (AID 743281); conditions: microplate NRP2/VEGF-C binding assay; stronger effect = lower value
# [8] = EMT-state selective cytotoxicity in co-culture – imaging, PC-3E GFP, TEM4-18 mCherry, primary screen (AID 1345086;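 active means compounds killing one labelled cell type while sparing the other, by normalised counts and ratio limits, not self-fluorescent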;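 on all read-outs here: cells exposed to compound for 72 h before imaging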;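 on red/green cell ratio (normalised): normalised mesenchymal count divided by normalised epithelial count so high means epithelial killing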); conditions: PC-3E GFP / TEM4-18 mCherry co-culture, imaging cell counts, at 1 µM; for red/green cell ratio (normalised): actives lie on both sides, counts scaled to control wells, 1 = unselective
# [9] = viability loss with induced miR-34 in A549 – imaging, A549 dox-inducible miR-34, nuclei and caspase counts, primary screen (AID 1347080;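 active means compounds whose cell count with miR-34 switched on is under 0.7 times the count with it off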); conditions: A549 miR-34 inducible, Hoechst nuclei count, 48 h
# [10] = molecular target: NAD(+) hydrolase SARM1 (Homo sapiens) (UniProt Q6SZW1); test: blocking NAD cleavage by SARM1 SAM-TIR – cell lysate, NAD-Glo luminescence (AID 1508614;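 active means compound whose remaining NAD level is above about 45 nM, limit read from the data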); conditions: SAM-TIR HEK293T lysate NADase, at 1 µM, stronger effect = higher value
# Sequence of NAD(+) hydrolase SARM1 (Homo sapiens) (Q6SZW1 whole entry, looked up): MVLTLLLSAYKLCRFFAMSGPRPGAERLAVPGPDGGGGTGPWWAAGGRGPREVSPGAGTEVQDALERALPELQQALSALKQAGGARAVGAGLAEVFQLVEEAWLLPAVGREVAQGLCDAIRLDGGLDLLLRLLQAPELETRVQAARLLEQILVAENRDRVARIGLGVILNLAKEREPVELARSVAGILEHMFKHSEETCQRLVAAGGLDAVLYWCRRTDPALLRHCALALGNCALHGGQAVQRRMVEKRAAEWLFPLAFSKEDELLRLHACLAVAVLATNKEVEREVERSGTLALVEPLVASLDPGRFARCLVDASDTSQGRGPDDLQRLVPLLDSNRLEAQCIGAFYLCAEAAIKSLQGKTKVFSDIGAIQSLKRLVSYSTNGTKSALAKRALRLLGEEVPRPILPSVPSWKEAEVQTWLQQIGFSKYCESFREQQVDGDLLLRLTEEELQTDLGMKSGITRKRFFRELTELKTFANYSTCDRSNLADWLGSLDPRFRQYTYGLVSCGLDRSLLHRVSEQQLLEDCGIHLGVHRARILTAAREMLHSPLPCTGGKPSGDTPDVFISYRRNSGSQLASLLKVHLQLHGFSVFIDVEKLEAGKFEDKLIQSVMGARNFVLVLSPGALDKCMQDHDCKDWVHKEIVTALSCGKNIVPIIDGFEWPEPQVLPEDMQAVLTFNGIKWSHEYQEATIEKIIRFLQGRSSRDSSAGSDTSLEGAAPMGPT
# [11] = galactose survival enhancers in mitochondrial complex I cybrids – cell-based, galactose medium, ATP luminescence, primary screen (AID 1645843;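 active means z-score of at least 1.8 in each of two replicates, scored against plate mean and spread of sample wells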;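 further: positive z means more ATP and so rescue of galactose-driven cybrid death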); conditions: complex I mutant cybrid cells, 72 h, stronger effect = higher value
# [12] = viability loss in pontine glioma line – cell-based, SU-DIPG-XVII, MIPE5.0, CellTiter-Glo, qHTS, dose response (AID 1347060; cut-off not given, nearly all actives have AC50 up to about 26 µM;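 further: cells exposed to compound for 48 hours before viability readout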); conditions: CellTiter-Glo ATP luminescence
# [13] = viability loss in pontine glioma line – cell-based, JHH-DIPG-1, MIPE4.0, CellTiter-Glo, qHTS, dose response (AID 1347062; cut-off not given, nearly all actives have AC50 up to about 27 µM;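 further: cells exposed to compound for two days before readout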); conditions: JHH-DIPG-1 viability, CellTiter-Glo ATP luminescence
# [14] = viability loss in pontine glioma line – cell-based, SU-DIPG-IV, MIPE4.0, CellTiter-Glo, qHTS, dose response (AID 1347063; cut-off not given, nearly all actives have AC50 up to about 30 µM;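 further: compound exposure lasted 48 hours before the viability readout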); conditions: CellTiter-Glo ATP luminescence
# [15] = viability loss in pontine glioma line – cell-based, SU-DIPG-XIII, MIPE5.0, CellTiter-Glo, qHTS, dose response (AID 1347064; cut-off not given, nearly all actives have AC50 up to about 23 µM;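 further: cells exposed to compound for 48 hours before the viability read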); conditions: CellTiter-Glo ATP luminescence
# [16] = viability loss in pontine glioma line – cell-based, SU-DIPG-XXV, MIPE5.0, CellTiter-Glo, qHTS, dose response (AID 1347065; cut-off not given, nearly all actives have AC50 up to about 26 µM;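 further: cells exposed to compound for 48 hours before ATP readout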); conditions: CellTiter-Glo ATP luminescence
# [17] = growth inhibition of DIPG cells – cell-based, MIPE4.0 library, CellTiter-Glo luminescence, qHTS (AID 1347066; cut-off not given, nearly all actives have AC50 up to about 30 µM;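 further: cells exposed to compound for 48 hours before readout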); conditions: SU-DIPG-VI viability, CellTiter-Glo ATP luminescence
# [18] = JHH-DIPG-1 glioma cell viability, MIPE5.0 library, CellTiter-Glo luminescence, qHTS (AID 1347067; cut-off not given, nearly all actives have AC50 up to about 26 µM;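 further: cells exposed to compound for 48 hours before readout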); conditions: JHH-DIPG-1 glioma viability, CellTiter-Glo ATP luminescence
# [19] = growth inhibition of DIPG cells – cell-based, MIPE5.0 library, qHTS (AID 1347068; cut-off not given, nearly all actives have IC50 up to about 30 µM;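 further: cells exposed to compound for 48 hours before viability readout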); conditions: SU-DIPG-XXV viability
# [20] = compounds altering HSF1 focus formation in cells – imaging, Selleck Cancer Library (AID 1347162; in the data active means plate-normalised HSF1 focus index below about 0.46); conditions: human cells, HSF1 nuclear foci imaging, at 10 µM; SSMD: measured here: HSF1 foci SSMD mean; cell count: measured here: cell number; plate-normalised HSF1 focus index: stronger effect = lower value
# [21] = molecular target: Mitogen-activated protein kinase 7 (Homo sapiens) (UniProt Q13164); test: Gal4-ERK5 driven luciferase induction – cell-based, HTS, primary screen (AID 1508626;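 active means luciferase signal above three times the same-plate solvent-only control wells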;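 further: luciferase driven by Gal4-ERK5 fusion binding five Gal4 sites before minimal TATA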); conditions: HeLa Gal4-ERK5 transactivation, 18 h, at 5 µM, stronger effect = higher value
# Sequence of Mitogen-activated protein kinase 7 (Homo sapiens) (Q13164 whole entry, looked up, the tested form may be a part): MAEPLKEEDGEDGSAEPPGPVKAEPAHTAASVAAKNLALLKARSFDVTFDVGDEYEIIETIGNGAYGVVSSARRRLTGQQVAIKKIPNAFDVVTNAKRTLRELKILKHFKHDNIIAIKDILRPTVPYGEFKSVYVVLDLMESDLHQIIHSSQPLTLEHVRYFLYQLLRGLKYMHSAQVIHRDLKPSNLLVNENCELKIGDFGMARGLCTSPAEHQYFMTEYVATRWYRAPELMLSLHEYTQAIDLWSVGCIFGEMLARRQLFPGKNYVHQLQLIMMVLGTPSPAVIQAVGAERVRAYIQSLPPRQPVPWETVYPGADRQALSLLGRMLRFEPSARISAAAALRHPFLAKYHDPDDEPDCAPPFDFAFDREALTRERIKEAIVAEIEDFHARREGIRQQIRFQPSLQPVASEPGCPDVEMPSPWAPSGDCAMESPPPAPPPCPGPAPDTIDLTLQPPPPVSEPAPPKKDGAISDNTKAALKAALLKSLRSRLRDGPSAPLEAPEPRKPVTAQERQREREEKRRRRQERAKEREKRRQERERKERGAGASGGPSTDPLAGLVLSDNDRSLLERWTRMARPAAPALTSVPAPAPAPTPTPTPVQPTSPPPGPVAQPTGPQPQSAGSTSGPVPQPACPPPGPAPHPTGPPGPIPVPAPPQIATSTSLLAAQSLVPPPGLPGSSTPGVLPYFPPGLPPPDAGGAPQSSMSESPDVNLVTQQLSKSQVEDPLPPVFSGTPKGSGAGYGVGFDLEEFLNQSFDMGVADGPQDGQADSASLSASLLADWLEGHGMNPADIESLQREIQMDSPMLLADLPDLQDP
# [22] = measured here: epithelial PC-3E GFP cell survival
# [23] = measured here: mesenchymal TEM4-18 mCherry cell survival
compound,measurement,setting,value
CN(C)c1ccc(O)c2c1C[C@H]1C[C@H]3[C@H](N(C)C)C(=O)C(C(N)=O)=C(O)C3(O)C(=O)C1=C2O (stereo partly specified),mean signal,[1],263 (inactive)
CC(=O)OCC(=O)[C@@]1(O)CC[C@H]2[C@@H]3CCC4=CC(=O)C=CC4(C)[C@H]3[C@@H](O)CC21C (stereo partly specified),mean signal,[1],224 (inactive)
Cc1c(O)c(=O)ccn1C,parasite load remaining,[2],103% (inactive)
same,viability,[2],77.2%
same,fluorescence ratio,[3],0.96 (inactive)
same,inhibition,[4],1.98% (inactive)
same,inhibition,[5],6.83% (inactive)
same,fluorescence ratio,[6],0.92 (inactive)
same,z-score,[7],-1.2 (inactive)
same,mean signal,[1],235 (inactive)
same,red/green cell ratio (normalised),[8],0.89 (inactive)
same,normalised cell number,[8]; [22],1.06
same,normalised cell number,[8]; [23],0.95
same,fold change,"[9]; stronger effect = lower value, cell number ratio, induced over uninduced",0.87 (inactive) and 0.909 (inactive)
same,fold change,[9]; measured here: relative caspase fold change +Dox/-Dox,0.877 and 1.84
same,cell count,"[9]; measured here: total cells with miR-34 induction, stronger effect = lower value",8280 and 9190
same,cell count,[9]; measured here: total cells without miR-34 induction,9520 and 10100
same,remaining NAD,[10],10 nM (inactive)
same,z-score,[11],0.65 (inactive)
C[C@H](CCC(=O)O)[C@H]1CC[C@H]2[C@@H]3[C@@H](O)C[C@@H]4C[C@H](O)CCC4(C)[C@H]3CCC12C (stereo partly specified),mean signal,[1],253 (inactive)
CC(=O)OCC(=O)[C@@]1(O)CC[C@H]2[C@@H]3CCC4=CC(=O)CCC4(C)[C@H]3[C@@H](O)CC21C (stereo partly specified),mean signal,[1],278 (inactive)
CC(C)C[C@H](NC(=O)[C@@H](COC(C)(C)C)NC(=O)[C@H](Cc1ccc(O)cc1)NC(=O)[C@H](CO)NC(=O)[C@H](Cc1c[nH]c2ccccc12)NC(=O)[C@H](Cc1cnc[nH]1)NC(=O)[C@H]1CCC(=O)N1)C(=O)N[C@H](CCCN=C(N)N)C(=O)N1CCC[C@@H]1C(=O)NNC(N)=O,mean signal,[1],236 (inactive)
COc1cccc2c1C(=O)c1c(O)c3c(c(O)c1C2=O)C[C@@](O)(C(=O)CO)C[C@@H]3O[C@H]1C[C@H](N)[C@@H](O)[C@H](C)O1,parasite load remaining,[2],-0.12% (inactive)
same,viability,[2],25.2%
same,fluorescence ratio,[3],0.11 (active)
same,inhibition,[4],4.36% (inactive)
same,inhibition,[5],17.6% (inactive)
same,fluorescence ratio,[6],0.41 (active)
same,z-score,[7],-0.603 (inactive)
same,mean signal,[1],274 (inactive)
same,red/green cell ratio (normalised),[8],2.46 (active)
same,normalised cell number,[8]; [22],0.19
same,normalised cell number,[8]; [23],0.46
same,AC50,[12],332 nM (active)
same,AC50,[13],372 nM (active)
same,AC50,[14],833 nM (active)
same,AC50,[15],833 nM (active)
same,AC50,[16],1180 nM (active)
same,AC50,[17],4180 nM (active)
same,AC50,[18],2350 nM (active)
same,IC50,[19],9340 nM (active)
same,SSMD,[20],-16.4
same,cell count,[20],7260
same,plate-normalised HSF1 focus index,[20],0.155 (active)
same,remaining NAD,[10],10 nM (inactive)
same,luciferase signal,[21],20 AU (inactive)
